# Laboratory results reported in ChEMBL document CHEMBL1961873, “Compounds: GSK PKIS; Assays: Nanosyn kinase panel” (2012).
# Tests used:
# [1] = target: T1, Inhibitor of nuclear factor kappa-B kinase subunit epsilon (Homo sapiens) (UniProt Q14164); settings: at 1 µM;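 also: reported values are averaged percent inhibition figures against human IKKε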
# T1 sequence (whole entry): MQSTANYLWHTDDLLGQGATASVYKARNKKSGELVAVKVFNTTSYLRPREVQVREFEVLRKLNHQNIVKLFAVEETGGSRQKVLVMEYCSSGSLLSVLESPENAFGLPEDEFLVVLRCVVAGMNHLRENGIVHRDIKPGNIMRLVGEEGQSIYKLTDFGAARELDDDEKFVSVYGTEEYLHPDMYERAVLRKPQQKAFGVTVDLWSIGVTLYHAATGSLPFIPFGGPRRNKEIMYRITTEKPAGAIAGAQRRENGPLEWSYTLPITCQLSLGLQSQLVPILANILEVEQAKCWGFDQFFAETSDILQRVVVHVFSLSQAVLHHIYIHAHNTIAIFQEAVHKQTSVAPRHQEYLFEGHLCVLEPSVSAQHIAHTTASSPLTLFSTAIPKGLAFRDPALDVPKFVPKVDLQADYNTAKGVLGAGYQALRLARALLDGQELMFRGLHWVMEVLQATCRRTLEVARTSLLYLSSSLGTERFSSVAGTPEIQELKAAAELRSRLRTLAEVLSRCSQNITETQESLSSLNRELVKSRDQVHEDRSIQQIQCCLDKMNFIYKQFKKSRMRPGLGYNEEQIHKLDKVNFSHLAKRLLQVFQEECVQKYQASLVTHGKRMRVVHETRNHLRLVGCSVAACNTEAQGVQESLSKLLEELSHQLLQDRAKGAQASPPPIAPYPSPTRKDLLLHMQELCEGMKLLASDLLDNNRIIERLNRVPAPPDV
# [2] = target: T2, Serine/threonine-protein kinase Nek1 (Homo sapiens) (UniProt Q96PY6); settings: at 0.1 µM
# T2 sequence (whole entry): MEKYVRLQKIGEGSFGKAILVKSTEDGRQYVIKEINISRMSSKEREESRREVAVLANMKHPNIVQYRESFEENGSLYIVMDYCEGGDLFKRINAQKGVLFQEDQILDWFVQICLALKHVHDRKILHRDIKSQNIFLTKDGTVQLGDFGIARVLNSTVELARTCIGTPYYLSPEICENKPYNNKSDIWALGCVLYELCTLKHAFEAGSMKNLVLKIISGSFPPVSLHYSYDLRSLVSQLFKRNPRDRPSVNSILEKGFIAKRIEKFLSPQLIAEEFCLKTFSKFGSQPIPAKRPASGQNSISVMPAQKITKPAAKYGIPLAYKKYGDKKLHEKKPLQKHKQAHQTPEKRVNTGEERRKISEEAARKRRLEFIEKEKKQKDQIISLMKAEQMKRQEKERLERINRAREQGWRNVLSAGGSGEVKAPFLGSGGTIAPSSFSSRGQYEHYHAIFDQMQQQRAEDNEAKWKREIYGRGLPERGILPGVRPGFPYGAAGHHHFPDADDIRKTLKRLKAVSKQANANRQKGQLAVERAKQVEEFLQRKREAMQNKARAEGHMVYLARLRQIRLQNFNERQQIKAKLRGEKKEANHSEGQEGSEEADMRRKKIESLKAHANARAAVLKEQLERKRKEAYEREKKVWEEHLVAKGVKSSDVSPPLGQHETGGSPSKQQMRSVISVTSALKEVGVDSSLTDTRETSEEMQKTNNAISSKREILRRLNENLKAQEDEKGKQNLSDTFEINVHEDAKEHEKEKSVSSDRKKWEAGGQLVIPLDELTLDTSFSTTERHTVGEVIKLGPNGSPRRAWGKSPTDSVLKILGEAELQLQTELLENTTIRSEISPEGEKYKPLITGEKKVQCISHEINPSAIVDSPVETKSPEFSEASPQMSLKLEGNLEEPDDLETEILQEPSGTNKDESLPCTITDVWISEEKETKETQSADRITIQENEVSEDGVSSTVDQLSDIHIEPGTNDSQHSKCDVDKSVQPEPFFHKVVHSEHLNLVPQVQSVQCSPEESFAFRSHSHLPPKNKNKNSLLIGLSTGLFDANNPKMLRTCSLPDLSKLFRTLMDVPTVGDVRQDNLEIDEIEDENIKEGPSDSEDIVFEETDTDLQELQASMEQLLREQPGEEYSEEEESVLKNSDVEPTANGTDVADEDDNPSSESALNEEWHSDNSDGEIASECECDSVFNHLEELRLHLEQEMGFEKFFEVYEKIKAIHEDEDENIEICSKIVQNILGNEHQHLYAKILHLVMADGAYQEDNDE
# [3] = target: T2, Serine/threonine-protein kinase Nek1 (Homo sapiens); settings: at 1 µM
# [4] = target: T3, Serine/threonine-protein kinase Nek2 (Homo sapiens) (UniProt P51955); settings: at 0.1 µM
# T3 sequence (whole entry): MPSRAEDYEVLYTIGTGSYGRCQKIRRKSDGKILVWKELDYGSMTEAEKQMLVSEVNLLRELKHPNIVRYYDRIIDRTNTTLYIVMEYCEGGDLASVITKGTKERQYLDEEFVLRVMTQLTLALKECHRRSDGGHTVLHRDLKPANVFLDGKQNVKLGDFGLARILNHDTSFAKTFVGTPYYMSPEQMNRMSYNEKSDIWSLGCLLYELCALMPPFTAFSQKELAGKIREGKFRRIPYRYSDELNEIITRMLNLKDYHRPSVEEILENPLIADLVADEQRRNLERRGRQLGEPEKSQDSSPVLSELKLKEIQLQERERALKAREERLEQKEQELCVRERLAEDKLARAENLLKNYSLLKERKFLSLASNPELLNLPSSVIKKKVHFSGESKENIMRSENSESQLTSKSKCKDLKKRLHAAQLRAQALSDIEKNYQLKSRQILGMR
# [5] = target: T3, Serine/threonine-protein kinase Nek2 (Homo sapiens); settings: at 1 µM
# [6] = target: Serine/threonine-protein kinase Nek6 (Homo sapiens) (UniProt Q9HC98); settings: at 0.1 µM
# [7] = target: Serine/threonine-protein kinase Nek6 (Homo sapiens) (UniProt Q9HC98); settings: at 1 µM
# [8] = target: Serine/threonine-protein kinase Nek7 (Homo sapiens) (UniProt Q8TDX7); settings: at 0.1 µM
# [9] = target: Serine/threonine-protein kinase Nek7 (Homo sapiens) (UniProt Q8TDX7); settings: at 1 µM
# [10] = target: T4, Serine/threonine-protein kinase Nek9 (Homo sapiens) (UniProt Q8TD19); settings: at 0.1 µM
# T4 sequence (whole entry): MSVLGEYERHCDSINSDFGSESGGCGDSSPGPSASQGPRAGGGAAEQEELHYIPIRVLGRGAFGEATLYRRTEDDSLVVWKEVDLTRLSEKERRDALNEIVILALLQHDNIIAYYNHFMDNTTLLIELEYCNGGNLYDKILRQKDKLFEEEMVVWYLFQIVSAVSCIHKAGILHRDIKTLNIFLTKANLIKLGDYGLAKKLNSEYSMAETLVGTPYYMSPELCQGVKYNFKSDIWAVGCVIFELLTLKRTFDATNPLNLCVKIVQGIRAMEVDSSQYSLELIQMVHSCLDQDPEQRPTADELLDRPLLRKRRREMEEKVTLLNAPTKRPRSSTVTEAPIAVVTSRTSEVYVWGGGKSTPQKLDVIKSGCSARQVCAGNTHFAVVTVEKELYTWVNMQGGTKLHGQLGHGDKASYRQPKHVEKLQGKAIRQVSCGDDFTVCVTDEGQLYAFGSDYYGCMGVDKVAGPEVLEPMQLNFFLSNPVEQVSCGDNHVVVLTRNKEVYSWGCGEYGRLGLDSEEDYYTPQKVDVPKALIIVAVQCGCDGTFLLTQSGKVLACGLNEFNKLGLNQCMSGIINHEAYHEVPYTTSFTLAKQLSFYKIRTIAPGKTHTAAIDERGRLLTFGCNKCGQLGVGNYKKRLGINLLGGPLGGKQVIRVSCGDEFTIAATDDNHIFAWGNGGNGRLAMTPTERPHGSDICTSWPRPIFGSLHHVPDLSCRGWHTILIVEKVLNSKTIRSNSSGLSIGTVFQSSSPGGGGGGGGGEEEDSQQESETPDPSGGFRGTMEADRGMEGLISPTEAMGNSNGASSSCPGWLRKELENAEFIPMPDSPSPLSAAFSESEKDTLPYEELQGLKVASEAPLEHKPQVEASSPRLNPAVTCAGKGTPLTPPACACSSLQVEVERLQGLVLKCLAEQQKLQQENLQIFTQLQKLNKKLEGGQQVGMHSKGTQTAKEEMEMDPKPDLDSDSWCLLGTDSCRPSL
# [11] = target: T4, Serine/threonine-protein kinase Nek9 (Homo sapiens); settings: at 1 µM
# [12] = target: Serine/threonine-protein kinase PLK1 (Homo sapiens) (UniProt P53350); settings: at 0.1 µM
# [13] = target: Serine/threonine-protein kinase PLK1 (Homo sapiens) (UniProt P53350); settings: at 1 µM
# [14] = target: T5, Dual specificity protein kinase TTK (Homo sapiens) (UniProt P33981); settings: at 0.1 µM
# T5 sequence (whole entry): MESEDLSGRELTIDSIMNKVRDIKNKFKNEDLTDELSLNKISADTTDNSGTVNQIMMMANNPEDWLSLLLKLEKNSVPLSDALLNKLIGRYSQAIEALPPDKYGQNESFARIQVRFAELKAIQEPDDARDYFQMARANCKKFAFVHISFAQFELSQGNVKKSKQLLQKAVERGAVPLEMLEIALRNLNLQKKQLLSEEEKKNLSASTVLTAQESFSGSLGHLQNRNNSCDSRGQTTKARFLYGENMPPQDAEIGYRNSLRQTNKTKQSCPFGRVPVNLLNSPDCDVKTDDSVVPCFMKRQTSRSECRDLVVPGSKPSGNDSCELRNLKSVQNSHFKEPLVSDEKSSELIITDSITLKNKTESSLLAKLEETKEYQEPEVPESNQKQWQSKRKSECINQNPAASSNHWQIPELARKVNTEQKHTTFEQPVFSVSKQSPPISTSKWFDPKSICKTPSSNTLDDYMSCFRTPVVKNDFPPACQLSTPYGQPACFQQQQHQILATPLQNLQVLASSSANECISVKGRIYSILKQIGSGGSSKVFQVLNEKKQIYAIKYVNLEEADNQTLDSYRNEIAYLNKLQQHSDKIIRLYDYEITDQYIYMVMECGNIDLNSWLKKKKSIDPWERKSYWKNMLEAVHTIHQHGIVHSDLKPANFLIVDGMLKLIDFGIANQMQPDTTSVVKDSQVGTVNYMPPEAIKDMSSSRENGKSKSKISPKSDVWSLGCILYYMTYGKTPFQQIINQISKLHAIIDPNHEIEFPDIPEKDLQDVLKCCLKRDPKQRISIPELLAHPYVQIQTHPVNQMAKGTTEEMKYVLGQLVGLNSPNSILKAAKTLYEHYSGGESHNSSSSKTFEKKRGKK
# [15] = tested on: T6, Receptor-type tyrosine-protein kinase FLT3 (Homo sapiens), P36888 [D835Y]; settings: at 1 µM
# T6 sequence (whole entry): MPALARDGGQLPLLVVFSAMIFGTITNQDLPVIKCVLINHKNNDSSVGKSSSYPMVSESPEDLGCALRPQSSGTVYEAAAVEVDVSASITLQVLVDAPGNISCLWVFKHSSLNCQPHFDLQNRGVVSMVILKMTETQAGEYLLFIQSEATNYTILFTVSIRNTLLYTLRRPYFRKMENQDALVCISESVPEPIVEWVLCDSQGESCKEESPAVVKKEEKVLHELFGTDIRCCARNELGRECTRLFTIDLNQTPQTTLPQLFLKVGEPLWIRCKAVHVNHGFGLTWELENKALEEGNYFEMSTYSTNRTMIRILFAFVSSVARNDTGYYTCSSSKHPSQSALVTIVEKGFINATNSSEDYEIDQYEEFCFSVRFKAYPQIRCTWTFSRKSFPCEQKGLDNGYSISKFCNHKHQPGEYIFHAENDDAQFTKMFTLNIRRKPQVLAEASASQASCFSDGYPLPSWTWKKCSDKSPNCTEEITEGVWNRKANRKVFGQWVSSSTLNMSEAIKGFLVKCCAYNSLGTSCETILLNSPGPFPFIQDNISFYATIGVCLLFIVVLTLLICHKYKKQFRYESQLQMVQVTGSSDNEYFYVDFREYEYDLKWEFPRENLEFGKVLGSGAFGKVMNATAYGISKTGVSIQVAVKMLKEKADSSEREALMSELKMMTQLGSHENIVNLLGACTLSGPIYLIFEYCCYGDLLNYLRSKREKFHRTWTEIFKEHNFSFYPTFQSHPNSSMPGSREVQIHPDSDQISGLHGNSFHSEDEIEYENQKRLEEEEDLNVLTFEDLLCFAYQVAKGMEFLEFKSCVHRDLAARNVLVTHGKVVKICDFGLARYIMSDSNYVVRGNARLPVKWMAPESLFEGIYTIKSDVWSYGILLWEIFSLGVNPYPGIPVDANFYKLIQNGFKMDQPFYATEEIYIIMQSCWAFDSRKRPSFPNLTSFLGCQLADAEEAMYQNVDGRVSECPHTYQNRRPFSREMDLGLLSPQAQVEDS
# [16] = target: Vascular endothelial growth factor receptor 3 (Homo sapiens) (UniProt P35916); settings: at 0.1 µM
# [17] = target: Vascular endothelial growth factor receptor 3 (Homo sapiens) (UniProt P35916); settings: at 1 µM
# [18] = target: Macrophage colony-stimulating factor 1 receptor (Homo sapiens) (UniProt P07333); settings: at 0.1 µM
# [19] = target: Macrophage colony-stimulating factor 1 receptor (Homo sapiens) (UniProt P07333); settings: at 1 µM
# [20] = target: Tyrosine-protein kinase Fyn (Homo sapiens) (UniProt P06241); settings: at 0.1 µM
# Chain of Tyrosine-protein kinase Fyn (Homo sapiens) (P06241 2-537 limits assumed): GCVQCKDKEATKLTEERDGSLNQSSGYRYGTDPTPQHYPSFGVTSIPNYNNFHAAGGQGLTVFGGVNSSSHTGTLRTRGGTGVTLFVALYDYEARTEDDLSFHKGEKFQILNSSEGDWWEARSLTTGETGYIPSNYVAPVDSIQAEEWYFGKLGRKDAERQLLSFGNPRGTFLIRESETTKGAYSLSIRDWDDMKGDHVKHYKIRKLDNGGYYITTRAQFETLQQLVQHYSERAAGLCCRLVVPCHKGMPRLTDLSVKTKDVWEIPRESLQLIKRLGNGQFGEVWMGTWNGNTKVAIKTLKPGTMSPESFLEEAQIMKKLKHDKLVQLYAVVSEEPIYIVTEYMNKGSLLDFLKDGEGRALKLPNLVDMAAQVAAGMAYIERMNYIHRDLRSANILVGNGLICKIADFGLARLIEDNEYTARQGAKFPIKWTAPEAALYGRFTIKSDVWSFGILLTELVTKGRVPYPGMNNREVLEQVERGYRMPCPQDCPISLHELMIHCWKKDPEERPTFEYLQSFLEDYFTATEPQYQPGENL
# Chain of Serine/threonine-protein kinase PLK1 (Homo sapiens) (P53350 whole entry): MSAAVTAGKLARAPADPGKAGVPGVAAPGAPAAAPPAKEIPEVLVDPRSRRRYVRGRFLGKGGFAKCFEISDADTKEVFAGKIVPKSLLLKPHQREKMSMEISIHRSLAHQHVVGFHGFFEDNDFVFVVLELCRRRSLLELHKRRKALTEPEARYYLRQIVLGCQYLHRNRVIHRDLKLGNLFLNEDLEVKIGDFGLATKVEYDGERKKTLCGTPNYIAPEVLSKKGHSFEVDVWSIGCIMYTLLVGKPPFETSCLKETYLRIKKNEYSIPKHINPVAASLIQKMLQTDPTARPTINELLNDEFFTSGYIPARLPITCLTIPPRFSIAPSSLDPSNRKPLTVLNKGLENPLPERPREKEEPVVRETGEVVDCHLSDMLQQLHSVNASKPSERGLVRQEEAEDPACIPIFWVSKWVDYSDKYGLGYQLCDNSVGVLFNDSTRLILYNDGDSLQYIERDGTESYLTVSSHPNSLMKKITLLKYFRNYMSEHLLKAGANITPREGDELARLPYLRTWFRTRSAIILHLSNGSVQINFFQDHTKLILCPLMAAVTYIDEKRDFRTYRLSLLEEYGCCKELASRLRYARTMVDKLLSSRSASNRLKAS
# Chain of Vascular endothelial growth factor receptor 3 (Homo sapiens) (P35916 whole entry): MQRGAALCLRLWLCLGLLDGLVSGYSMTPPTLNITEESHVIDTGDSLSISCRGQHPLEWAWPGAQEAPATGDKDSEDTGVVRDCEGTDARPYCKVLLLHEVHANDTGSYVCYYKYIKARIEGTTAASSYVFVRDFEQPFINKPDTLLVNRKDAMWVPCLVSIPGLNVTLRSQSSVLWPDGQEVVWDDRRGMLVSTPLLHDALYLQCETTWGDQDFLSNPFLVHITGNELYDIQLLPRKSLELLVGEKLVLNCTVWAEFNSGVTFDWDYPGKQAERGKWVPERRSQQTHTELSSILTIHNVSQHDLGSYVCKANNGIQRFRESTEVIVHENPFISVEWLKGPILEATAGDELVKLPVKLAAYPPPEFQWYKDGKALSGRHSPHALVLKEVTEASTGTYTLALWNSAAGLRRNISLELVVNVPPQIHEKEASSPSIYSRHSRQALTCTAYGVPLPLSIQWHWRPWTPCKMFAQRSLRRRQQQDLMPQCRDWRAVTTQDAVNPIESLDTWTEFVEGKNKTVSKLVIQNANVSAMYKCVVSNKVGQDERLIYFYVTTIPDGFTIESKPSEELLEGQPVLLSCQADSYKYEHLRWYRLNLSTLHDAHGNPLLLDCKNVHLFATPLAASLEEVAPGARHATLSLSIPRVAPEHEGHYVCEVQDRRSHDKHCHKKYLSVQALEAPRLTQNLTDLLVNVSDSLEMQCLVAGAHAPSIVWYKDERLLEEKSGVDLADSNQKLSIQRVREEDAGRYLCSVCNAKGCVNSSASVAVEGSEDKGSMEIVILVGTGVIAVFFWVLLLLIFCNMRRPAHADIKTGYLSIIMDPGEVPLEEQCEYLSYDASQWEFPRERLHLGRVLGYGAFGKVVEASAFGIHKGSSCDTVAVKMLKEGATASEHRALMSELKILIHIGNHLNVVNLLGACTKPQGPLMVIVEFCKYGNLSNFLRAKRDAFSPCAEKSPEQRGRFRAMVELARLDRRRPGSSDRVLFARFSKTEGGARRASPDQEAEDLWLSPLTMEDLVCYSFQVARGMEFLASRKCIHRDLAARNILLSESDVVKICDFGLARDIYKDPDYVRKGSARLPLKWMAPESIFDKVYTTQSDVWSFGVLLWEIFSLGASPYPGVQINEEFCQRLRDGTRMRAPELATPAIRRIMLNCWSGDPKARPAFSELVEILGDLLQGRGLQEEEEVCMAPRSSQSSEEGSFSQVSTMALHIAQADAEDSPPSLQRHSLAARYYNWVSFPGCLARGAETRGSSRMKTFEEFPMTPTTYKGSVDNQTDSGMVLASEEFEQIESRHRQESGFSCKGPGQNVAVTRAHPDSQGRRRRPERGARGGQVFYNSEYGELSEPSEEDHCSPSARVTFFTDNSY
# Chain of Serine/threonine-protein kinase Nek7 (Homo sapiens) (Q8TDX7 whole entry, looked up): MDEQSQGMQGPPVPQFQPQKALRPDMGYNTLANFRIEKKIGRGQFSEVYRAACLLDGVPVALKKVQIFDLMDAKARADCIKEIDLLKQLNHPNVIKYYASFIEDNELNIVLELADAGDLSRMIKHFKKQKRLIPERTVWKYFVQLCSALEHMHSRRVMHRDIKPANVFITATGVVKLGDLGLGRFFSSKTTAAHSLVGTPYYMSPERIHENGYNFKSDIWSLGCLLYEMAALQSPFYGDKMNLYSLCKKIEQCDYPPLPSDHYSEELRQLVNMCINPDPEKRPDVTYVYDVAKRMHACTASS
# Chain of Macrophage colony-stimulating factor 1 receptor (Homo sapiens) (P07333 whole entry): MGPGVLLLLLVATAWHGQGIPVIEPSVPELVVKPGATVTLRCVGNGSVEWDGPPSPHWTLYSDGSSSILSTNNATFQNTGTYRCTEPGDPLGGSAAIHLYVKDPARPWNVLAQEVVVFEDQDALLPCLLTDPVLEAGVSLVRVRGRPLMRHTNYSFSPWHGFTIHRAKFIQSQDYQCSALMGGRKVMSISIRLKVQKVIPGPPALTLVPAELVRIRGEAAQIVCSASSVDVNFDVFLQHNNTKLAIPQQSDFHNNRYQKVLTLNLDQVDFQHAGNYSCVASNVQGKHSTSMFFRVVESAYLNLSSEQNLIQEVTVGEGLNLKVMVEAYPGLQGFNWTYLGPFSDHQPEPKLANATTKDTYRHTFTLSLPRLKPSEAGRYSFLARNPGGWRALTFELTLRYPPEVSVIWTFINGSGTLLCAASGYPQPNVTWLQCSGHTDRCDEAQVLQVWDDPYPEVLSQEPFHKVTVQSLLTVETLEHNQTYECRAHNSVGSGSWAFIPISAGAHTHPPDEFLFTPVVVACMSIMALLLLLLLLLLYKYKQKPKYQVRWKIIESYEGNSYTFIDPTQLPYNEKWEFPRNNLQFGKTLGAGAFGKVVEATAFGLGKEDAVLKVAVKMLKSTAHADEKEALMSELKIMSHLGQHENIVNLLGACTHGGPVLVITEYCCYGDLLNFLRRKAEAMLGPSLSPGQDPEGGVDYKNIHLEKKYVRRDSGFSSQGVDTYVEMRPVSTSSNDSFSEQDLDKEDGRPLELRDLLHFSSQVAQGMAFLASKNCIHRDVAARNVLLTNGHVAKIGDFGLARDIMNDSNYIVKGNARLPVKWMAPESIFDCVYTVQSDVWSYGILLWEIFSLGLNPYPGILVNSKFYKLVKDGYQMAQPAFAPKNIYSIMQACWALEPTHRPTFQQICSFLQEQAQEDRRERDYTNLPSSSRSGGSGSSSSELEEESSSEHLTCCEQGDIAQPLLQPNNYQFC
# Chain of Serine/threonine-protein kinase Nek6 (Homo sapiens) (Q9HC98 whole entry): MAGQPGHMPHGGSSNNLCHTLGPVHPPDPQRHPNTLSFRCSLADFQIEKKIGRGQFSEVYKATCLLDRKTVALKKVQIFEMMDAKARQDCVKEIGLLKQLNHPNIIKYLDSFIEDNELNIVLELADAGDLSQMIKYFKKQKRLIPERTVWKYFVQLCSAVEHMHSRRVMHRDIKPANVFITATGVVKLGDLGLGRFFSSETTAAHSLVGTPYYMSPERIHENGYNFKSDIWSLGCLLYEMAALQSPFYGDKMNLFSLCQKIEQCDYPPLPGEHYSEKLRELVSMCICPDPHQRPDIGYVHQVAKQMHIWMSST
SMILES,inhibition [1] [%],inhibition [2] [%],inhibition [3] [%],inhibition [4] [%],inhibition [5] [%],inhibition [6] [%],inhibition [7] [%],inhibition [8] [%],inhibition [9] [%],inhibition [10] [%],inhibition [11] [%],inhibition [12] [%],inhibition [13] [%],inhibition [14] [%],inhibition [15] [%],inhibition [16] [%],inhibition [17] [%],inhibition [18] [%],inhibition [19] [%],inhibition [20] [%]
NS(=O)(=O)c1cccc(-c2cc3ccncc3cc2OCc2ccccc2)c1,5.04,2.64,2.55,5.53,6.81,0.87,-0.35,5.92,3.78,2.36,5.52,3.05,4.2,7.53,-1.3,15.2,18.5,4.7,5.36,4.1
CCn1c(-c2nonc2N)nc2ccc(F)cc21,11,3.29,4.51,6.07,7.52,5.03,5.4,5.72,3.91,5.14,6.41,6.39,4.59,12.1,1.01,6.14,6.77,1.29,0.35,2.04
